This passage reports Potency results from PubChem BioAssay (Tox21).

The nature of experiment [1]: A CellTox Green Cytotoxicity Assay to monitor cytotoxicity in HepG2 cells - 32 hour (AID 1224883). Note: nearly all actives have a fitted effect of over 50% in size. The gist of the method:
(§1)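 Real-time, homogeneous cytotoxicity readout: dead-cell DNA staining by CellTox Green in HepG2 monolayers, fluorescence measured at timed intervals up to 40 h of continuous compound exposure.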

Experiment [2] is described as follows: A CellTox Green Cytotoxicity Assay to monitor cytotoxicity in HEK293 cells - 8 hour (AID 1224884). Note: nearly all actives have a fitted effect of over 35% in size. The gist of the method:
(§2)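 Cytotoxicity was tracked continuously in HEK293 cells by a DNA-binding dye excluded from viable cells. Compounds were transferred in DMSO 5 h after seeding; fluorescence was recorded at intervals up to 40 h.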

A short description of experiment [3]: qHTS RealTime-Glo MT Cell Viability Assay in HEK293 cells - 8 hour (AID 1224887). Note: nearly all actives have a fitted effect of over 50% in size. The gist of the method:
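Nonlytic bioluminescent viability monitoring. HEK293 at 600 cells/well with reagent; 5 h settle; compound transfer by pintool; plates held at 37 C and read at set time points.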
In general terms: qHTS replaces the single test concentration by a dilution series.

The nature of experiment [4]: A CellTox Green Cytotoxicity Assay to monitor cytotoxicity in HEK293 cells - 16 hour (AID 1224888). Note: nearly all actives have a fitted effect of over 35% in size. The gist of the method: as §2
Experiment [5] in a line: A CellTox Green Cytotoxicity Assay to monitor cytotoxicity in HepG2 cells - 8 hour (AID 1224890). Note: nearly all actives have a fitted effect of over 45% in size. Summed up: as §1
A short description of experiment [6]: qHTS assay to identify small molecule antagonists of the estrogen receptor alpha (ER-alpha) signaling pathway using the BG1 cell line in the presence of 0.1 nM 17-beta-estradiol - cell viability counter screen (AID 1259241). Note: nearly all actives have a fitted effect of over 40% in size. The gist of the method: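 Cells were plated and left 24 hr, compounds in DMSO were pinned in, 17beta-estradiol was added to 0.1 nM final, and after 22 hr CellTiter-Fluor reagent was added for 30 min before fluorescence was read.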

Experiment [7] in a line: qHTS assay to identify small molecule antagonists of the androgen receptor (AR) signaling pathway using the MDA cell line in the presence of 0.5 nM R1881 - cell viability counter screen (AID 1259242). Note: nearly all actives have a fitted effect of over 45% in size. The gist of the method: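 Cytotoxicity toward MDA-kb2 cells is measured by CellTiter-Fluor live-cell protease fluorescence after 16 hr compound exposure at 37C in the presence of 0.5 nM R1881 stimulator.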

Experiment [8] is described as follows: qHTS RealTime-Glo MT Cell Viability Assay in HEK293 cells - 24 hour (AID 1224886). Note: nearly all actives have a fitted effect of over 50% in size. Summed up:
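Luminescence generated by NanoLuc from substrate produced by living HEK293 cells served as the viability signal. Each value reflects the reading at its stated time point during continuous 40 h compound exposure at 37 C.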

A short description of experiment [9]: qHTS RealTime-Glo MT Cell Viability Assay in HepG2 cells - 0 hour (AID 1224889). Note: nearly all actives have a fitted effect of over 50% in size. The gist of the method: (§3)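 Tox21 10K library screened in qHTS format on HepG2 cells carrying RealTime-Glo reagents. Compounds were added after a 5 h preincubation, and the luminescent signal from continuous culture was measured repeatedly during 40 h treatment.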
Experiment [10] in a line: qHTS RealTime-Glo MT Cell Viability Assay in HepG2 cells - 16 hour (AID 1224885). Note: nearly all actives have a fitted effect of over 50% in size. The gist of the method:
as §3

The structures appear in SMILES notation. “And” between values parts separate entries of the source, which are not always exact repeats. Identical values can stand only once. Results filed as inconclusive are left out. The source holds several records for some structures; these can differ, active in one and inactive in another. The source made the active and inactive calls. Calls come from the whole dose curve; as a rule, active = well fitted curve in the direction sought with a large enough effect in the repeat runs; inconclusive = weak or mixed curves; inactive = no such curve, though single readings can be large; an effect the other way counts as inactive or inconclusive.
Potency is the fitted concentration of half-maximal effect.

On to `CC[C@]1(O)C[C@@H]2CN(CCc3c([nH]c4ccccc34)[C@@](C(=O)OC)(c3cc4c(cc3OC)N(C)[C@H]3[C@@](O)(C(=O)OC)[C@H](OC(C)=O)[C@]5(CC)C=CCN6CC[C@]43[C@@H]65)C2)C1`, for which the Potency result in [1], in experiment [2], in experiment [3], in experiment [4], in experiment [5] and in experiment [7] was “inactive” throughout. For the same molecule, in [6], the Potency is 1.88 µM (active).
For the molecule `COC(=O)[C@H]1[C@H]2C[C@@H]3c4[nH]c5cc(OC)ccc5c4CCN3C[C@H]2C[C@@H](OC(=O)c2cc(OC)c(OC)c(OC)c2)[C@@H]1OC`, the Potency result in [1], in [2], in experiment [4], in [9], in [5] and in experiment [6] was “inactive” throughout. The Potency entry in experiment [7] is “inactive”. In addition, the Potency in experiment [8] is 4.89 µM (active) and 6.34 µM (active) and 8.49 µM (active); in experiment [3], 4.89 µM (active) and 6.34 µM (active) and 9.52 µM (active).
As to `Nc1cc(Cl)c(-c2cc(Cl)c(N)cc2Cl)cc1Cl`, the Potency in experiment [1] was 17.4 µM (active) and 54.9 µM (active); in [8] it was 11 µM (active). Besides, the Potency entry in experiment [2], in [3], in experiment [4], in experiment [9], in experiment [5] and in [6] was “inactive” in each case. Besides, in experiment [7], the Potency entry was “inactive”.
In the case of `COc1ccc(CCN(C)CCCC(C#N)(c2ccc(OC)c(OC)c2)C(C)C)cc1OC` (stereo not drawn), the Potency in experiment [1] was 54.8 µM (active). For the same molecule, the Potency entry in experiment [2], in [4] and in experiment [5] was “inactive” in each case.
For the molecule `c1ccc2n[nH]nc2c1`, the Potency entry in [1], in experiment [10], in experiment [8], in [3], in [4] and in [9] was “inactive” each time. Further, the Potency result in experiment [5], in [6] and in experiment [7] was “inactive” throughout.
For the molecule `CCCCCC(=O)O[C@]1(C(C)=O)CC[C@H]2[C@@H]3CCC4=CC(=O)CC[C@]4(C)[C@H]3CC[C@@]21C`, the Potency result in [1], in [2], in experiment [3], in [4] and in experiment [5] was “inactive” each time. Besides, the Potency in [8] is 24.4 µM (active); in experiment [9] it was 4.34 µM (active); in experiment [7], 43 µM (active).
For the molecule `CC(C)(O)CCC(C)(C)O`, the Potency entry in [1], in experiment [2], in [10], in experiment [3], in [4] and in experiment [9] was “inactive” in each case. For the same molecule, the Potency result in experiment [5] and in experiment [7] was “inactive” throughout.
Turning to `CCCCCCCCCCCCc1ccccc1O`, the Potency in experiment [1] was 19.5 µM (active); in [10], “inactive and 34.7 µM (active)”; in [8], 43.1 µM (active) and 49 µM (active); in experiment [3], 43.1 µM (active) and 38.9 µM (active); in experiment [4], 43.1 µM (active) and 38.9 µM (active); in experiment [5] it was “inactive and 21.9 µM (active)”. Besides, the Potency entry in [9] and in experiment [6] was “inactive” throughout.
On to `O=C(O)Cn1cnnn1`, for which the Potency entry in experiment [1], in [2], in experiment [10], in experiment [3], in experiment [4] and in [5] was “inactive” each time. Also, the Potency entry in experiment [6] and in experiment [7] was “inactive” each time.
In the case of `CCOc1ccccc1C(N)=O`, the Potency result in experiment [1], in experiment [2], in experiment [10], in [3], in experiment [4] and in experiment [5] was “inactive” throughout. Further, the Potency entry in experiment [6] and in [7] was “inactive” each time.
For the molecule `CC1=C(C=O)C(C)(C)CC=C1`, the Potency entry in experiment [1], in [10], in experiment [8], in [3], in [4] and in experiment [9] was “inactive” in each case. In addition, the Potency entry in [5], in experiment [6] and in experiment [7] was “inactive” in each case.
For the molecule `Cc1cc(Cc2cc(C)cc(C(C)(C)C)c2O)c(O)c(C(C)(C)C)c1`, the Potency in experiment [1] was 43.9 µM (active) and 43.6 µM (active); in experiment [2], 49.2 µM (active) and inactive; in experiment [10], 43.9 µM (active) and 43.6 µM (active); in [3] it was 15.6 µM (active) and 19.5 µM (active); in [4], 49.2 µM (active); in experiment [5], 43.9 µM (active) and 34.7 µM (active). Further, the Potency in experiment [7] was 30.8 µM (active). Also, the Potency result in experiment [6] was “inactive”.
Regarding `Nc1nc2ccccc2[nH]1`, the Potency entry in experiment [1], in experiment [2], in [10], in experiment [3], in experiment [4] and in experiment [5] was “inactive” throughout. In [7], the Potency entry is “inactive”.
As to `O=C(O)CP(=O)(O)O`, the Potency entry in [1], in experiment [10], in experiment [8], in [3], in experiment [4] and in [9] was “inactive” throughout. For the same molecule, the Potency entry in [5], in [6] and in [7] was “inactive” throughout.
`Oc1c(Cl)cc(Cl)c(Cl)c1Cc1c(O)c(Cl)cc(Cl)c1Cl`: the Potency result is “inactive and 38.9 µM (active)” in [1]; 8.41 µM (active) in [7]. Moreover, the Potency result in experiment [2], in experiment [10], in experiment [3], in experiment [4] and in experiment [5] was “inactive” throughout.
Consider `BrC1CCC(Br)C(Br)CCC(Br)C(Br)CCC1Br` (stereo not drawn), for which the Potency result in [1], in experiment [2], in experiment [8], in experiment [3], in [4] and in [5] was “inactive” throughout. For the same molecule, the Potency entry in [7] was “inactive”.
As for `CCOc1ccc2c(c1)C(C)=CC(C)(C)N2`, the Potency entry in experiment [1], in experiment [2], in experiment [10], in [3], in experiment [4] and in experiment [5] was “inactive” each time. In addition, the Potency result in [6] and in experiment [7] was “inactive” in each case.
For `CC[C@@H](N)CO`, the Potency entry in experiment [1], in experiment [2], in experiment [10], in experiment [3], in experiment [4] and in experiment [5] was “inactive” throughout. Also, the Potency result in experiment [6] and in [7] was “inactive” each time.
Turning to `O=C(Nc1ccccc1SSc1ccccc1NC(=O)c1ccccc1)c1ccccc1`, in [1], the Potency was 49 µM (active). The Potency entry in [2], in [10], in experiment [4], in experiment [5] and in experiment [7] was “inactive” in each case.
Consider `CC(C)CCCCCCc1ccc(O)cc1`, for which the Potency in experiment [1] is 19.8 µM (active) and 43.6 µM (active); in experiment [2] it was 39.6 µM (active); in experiment [3], 19.8 µM (active); in experiment [4], 39.6 µM (active) and 38.9 µM (active); in experiment [5], 25 µM (active) and 43.6 µM (active); in experiment [7], 6.98 µM (active) and inactive. Also, the Potency entry in experiment [10] and in experiment [9] was “inactive” throughout.
For the molecule `CC1=CC(=O)c2ccccc2C1=O`, the Potency is 43.6 µM (active) and 26.8 µM (active) in experiment [1]; 21.9 µM (active) and 23.9 µM (active) in experiment [2]; 43.6 µM (active) in experiment [10]; 7.76 µM (active) and 16.9 µM (active) in [3]; 21.9 µM (active) and 26.8 µM (active) in [4]; 54.9 µM (active) and 23.9 µM (active) in experiment [5]. Besides, the Potency in experiment [7] is 43.3 µM (active). The Potency result in experiment [9] was “inactive”.
